Screens: PubChem BioAssay, National Center for Advancing Translational Sciences (NCATS)
Sampled rows, rich in hits. Any-hit rate of the full collection: about 12%.
HP1b chromo inh: inhibitors of HP1-beta chromodomain binding to methylated histone tails | AlphaScreen HP1-beta / biotin-H3K9me3 peptide binding | Potency, µM (titrated, usually from 114 µM), hits mostly inhibitors | 0.56% of 390,000 active | AID 540317 | P83916; further: nearly all actives have a fitted effect of over 70% in size
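AlphaScreen: HP1-beta (50 nM) preformed 30 min with biotin-H3(1-18)K9me3 peptide (50 nM) in PBS pH 7.4, 0.01% Tween-20. Compound added for 30 min at RT, then streptavidin donor/nickel chelate acceptor beads (10 ug/mL) for 30 min.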
PI5P4K alpha inh: inhibitors of human PI5P4K alpha; PI5P4Kalpha enzyme, ADP-Glo luminescence, 60 min; hits give low values; 1.2% of 330,000 active; max response, %; P48426; active means max response of -50% or lower; inconclusive means between -30% and -50%; inactive means -30% or higher; further: value at the top dose of about 77 µM
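Luminescence from ADP-Glo served as readout of PI5P4Kalpha activity in a qHTS format. Reaction: enzyme, substrate, compound, ATP at 5 microM final, 60 min at RT.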
PLK1 PBD block: inhibitors of human PLK1 polo-box domain binding | Plk1 PBD binding of FITC phosphopeptide, fluorescence polarization | 2.8% of 360,000 active | Potency, µM, actives largely listed as inhibitors; further: series mostly up to about 57 µM; nearly all actives have a fitted effect of over 65% in size
BAZ2B block: inhibitors of human BAZ2B bromodomain | Potency, µM (titrated, usually from 114 µM), usual class: inhibitors | AlphaScreen BAZ2B-H3K14Ac peptide displacement | Q9UIF8 | 4.4% of 360,000 active; further: nearly all actives have a fitted effect of over 60% in size
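AlphaScreen displacement: compounds (up to 110uM) incubated 30 min at room temperature with a preformed 50 nM BAZ2B/50 nM biotinylated H3K14Ac peptide complex in PBS pH 7.4 with Tween-20. Donor and acceptor beads at 10 ug/mL final added, 20 min light-protected before reading.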
G9a inh-1: inhibitors of human histone lysine methyltransferase G9a; Potency, µM (titrated, usually from 102 µM), most hits filed as inhibitors; G9a H3K9 monomethylation, AlphaScreen, 2 h; 8.8% of 350,000 active; further: nearly all actives have a fitted effect of over 75% in size
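Signal arises when biotinylated H3K9 peptide, once monomethylated, bridges streptavidin donor and antibody-captured acceptor beads. Enzyme at 20 nM was preincubated 15 min with test compounds; peptide 500 nM and SAM 20 uM then reacted for 2 h.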
JMJD2A Tudor inh: inhibitors of human JMJD2A Tudor domain. O75164. AlphaScreen JMJD2A-Tudor / H3K4me3 peptide binding. Potency, µM (top dose mostly 114 µM), hits mostly inhibitors. 4.4% of 390,000 active. AID 504339; further: nearly all actives have a fitted effect of over 50% in size
JMJD2E inh-1: inhibitors of human JMJD2E demethylase, 8HQ series round 1; AID 493212; 89% of 130 active; JMJD2E demethylase, FDH-coupled NADH fluorescence; shares compounds with BAZ2B block; Potency, µM (doses to about 57 µM), usual class: inhibitors
ME-1 growth: inhibitors of ME-1 leukemia cell proliferation, CBFb-RUNX1 project | 20% of 140 active | ME-1 cell proliferation, ATP luminescence, 48 h | shares compounds with BAZ2B block | Potency, µM (doses to about 56.1 µM), hits mostly inhibitors
JMJD2E inh-2: confirmation of inhibitors of human JMJD2E demethylase. shares compounds with JMJD2A Tudor inh. Recombinant JMJD2E, FDH-coupled NADH fluorescence (FDH is formaldehyde dehydrogenase). Potency, µM (highest dose often 56.8 µM), actives largely listed as inhibitors. 93% of 140 active. AID 2677
FDH counter: blocks Pseudomonas putida formaldehyde dehydrogenase, flagging JMJD2E artifacts; shares compounds with JMJD2A Tudor inh; FDH enzyme assay, NADH fluorescence kinetic; Potency, µM (top dose mostly 56.7 µM), hits mostly inhibitors; 10% of 140 active; AID 2680
G9a inh-2: confirmation of human histone methyltransferase G9a inhibitors; shares compounds with JMJD2A Tudor inh; G9a H3K9 monomethylation, AlphaScreen, 2 h; Potency, µM, usual class: inhibitors; 89% of 370 active; AID 588344; further: nearly all actives have a fitted effect of over 65% in size
ADP-Glo interf: ADP-Glo luciferase interference, PI5P4K counter-screen | ADP-Glo detection counter-screen, luciferase luminescence, no enzyme | AID 743285 | Potency, µM (doses to about 76.9 µM), most hits filed as inhibitors | shares compounds with PI5P4K alpha inh | 1,100 tested, under 10 active
TbPYK inh: confirmation of Trypanosoma brucei pyruvate kinase inhibitors. shares compounds with PLK1 PBD block. recombinant TbPYK, Kinase-Glo ATP luminescence. Potency, µM (series often up to 76.9 µM), most hits filed as inhibitors. 67% of 890 active. AID 720569; further: nearly all actives have a fitted effect of over 70% in size
TbPYK orthogonal: inhibits T. brucei pyruvate kinase in orthogonal ADP-Glo assay | shares compounds with PLK1 PBD block | recombinant TbPYK, ADP-Glo luminescence, 60 min | Potency, µM (highest dose often 76.9 µM), actives largely listed as inhibitors | 62% of 890 active | AID 720584; further: nearly all actives have a fitted effect of over 75% in size
A number is an active result; - = inactive; ? = inconclusive; . = no result given; ! = a repeat was not active; [ ] = dose if it differs, or a comment. Unless noted, the call rests on the fitted dose curve; in most records, active means well fitted curve in the direction sought with a large enough effect; inconclusive means small, poorly fitted or top-dose-only effect, or another doubt; inactive means no such curve, though single readings can be large; an effect the other way counts as inactive or inconclusive.

SMILES	HP1b chromo inh	PI5P4K alpha inh	PLK1 PBD block	BAZ2B block	G9a inh-1	JMJD2A Tudor inh	others
COc1cc(/C=C2/C(=O)NC(=O)N(c3ccc(C)cc3)C2=O)cc(OC)c1OC	-	-	12µM	-	-[12.7 µM]	-	TbPYK inh=?;TbPYK orthogonal=?
N#CC(C#N)=Cc1ccc(N2CCCC2)cc1	-	-	-	-	-	-
CC(C)c1cc2c(c(O)c1O)[C@@]1(C(=O)O)CCCC(C)(C)[C@@H]1CC2	.	.	.	.	3.5µM	.
CCOc1ccc(N2C(=O)NC(=O)/C(=C\c3ccccc3[N+](=O)[O-])C2=O)cc1	-	?	9.5µM	-	32µM	-
O=C1NC(=O)N(Cc2ccccc2Cl)C(=O)/C1=C/N1CCOCC1	-	?	?	-	?	-
CC(C)[C@@]1(NC(=O)[C@H]2CC3c4cccc5[nH]cc(c45)C[C@H]3N(C)C2)O[C@@]2(O)C3CCCN3C(=O)[C@@H](Cc3ccccc3)N2C1=O (stereo partly specified)	.	.	.	.	13µM!	.	ME-1 growth=?
O=C(Oc1cccnc1)c1ccc(Cl)cc1	-	-	-	?	?	-
N#CC1c2ccccc2-n2nncc2CN1Cc1cc(Cl)cc(Cl)c1 (stereo unspecified)	-	-60	?	.	.	-	ADP-Glo interf=-
CCOc1ccc(NC(=O)CSc2oc(-c3ccccc3)nc2S(=O)(=O)c2ccc(Cl)cc2)cc1	-	.	.	-	-	-
COc1ccc(CN2CCN(Cc3ccccc3OC)CC2)cc1	?	-	-	25µM	2µM	4µM	G9a inh-2=3.6
N#CC(C#N)=Cc1ccc(O)c(O)c1	-	-	-	79µM	8.4µM	?
COc1cccc(C(=O)c2c(N)c(-c3nc(-c4ccccc4)cs3)c3ccccn23)c1	-	.	.	-	-	-
Oc1cccc2cc(N3CCNCC3)cnc12	.	.	.	.	.	.	JMJD2E inh-1=?;JMJD2E inh-2=?;FDH counter=-
CN(Cc1ccccc1)Cc1ccccc1OC(=O)N(C)C	-	-	-	-	45µM	-
Cc1ccc(-n2c(O)c(C=NCc3ccccn3)c(=O)[nH]c2=S)cc1	-	-	-	-	.	-
CCn1c(=O)oc2cc(NC(=O)CCl)ccc21	-	-	-	-	?	-
COc1ccc(C(=O)C2CCCN(Cc3ccon3)C2)c(OC)c1 (stereo unspecified)	-	-84	-	-	-	-	ADP-Glo interf=-
CC(C)(C)OC(=O)N1CC[C@H]1COc1cnc[c]([Sn]([CH3])([CH3])[CH3])c1	.	.	.	.	-[12.7 µM]	.
CN1C(=O)C(=Cc2ccccc2Oc2ccc(Cl)c(F)c2)C(=O)N(C)C1=O	-	-52	4.2µM	-	-	-	TbPYK inh=?;TbPYK orthogonal=-
CN1c2ccc([N+](=O)[O-])cc2CC2(C(=O)NC(=O)N(c3ccccc3)C2=O)C1c1ccccc1 (stereo unspecified)	-	-	-	-	-	-
CNC(C(=O)c1ccccc1)C(OC(C)=O)c1cccc([N+](=O)[O-])c1 (stereo unspecified)	-	-	-	-	50µM	-
c1cc(CN2CC3(CCNCC3)C2)ccn1	.	.	.	.	-[12.7 µM]	.
O=C1NC(=O)C(=Cc2ccc(SC3CCCCC3)o2)C(=O)N1	50µM	-75	0.6µM	45µM	11µM	?	TbPYK inh=28µM;TbPYK orthogonal=40µM
N#CC(O[C@@H]1OC(COC2OC(CO)C(O)C(O)[C@@H]2O)C(O)C(O)C1O)c1ccccc1 (stereo partly specified)	.	.	.	.	-[2.33 µM]	.
CCC(=O)Oc1ccc(C(=O)Nc2cccc(C(=O)c3ccccc3)c2)cc1	-	-67	-	?	-	-	ADP-Glo interf=-
SMILES	HP1b chromo inh	PI5P4K alpha inh	PLK1 PBD block	BAZ2B block	G9a inh-1	JMJD2A Tudor inh	others
c1ccc(C2(NC3=NCCO3)CCCCC2)cc1	.	-	-	.	.	.
COc1ccc(CCNCc2ccncc2)cc1OC	?	.	-	50µM	2.5µM	11µM	G9a inh-2=45
C[N+]1(C)CCN(c2ccccc2)CC1	-	-	-	-	8.4µM!	45µM
Cc1cc(C)c(N)cc1C	-	-	-	-	-[0.501 µM]	-
CC(=O)[C@H]1[C@H](C#N)C[C@H]2[C@@H]3CC=C4C[C@@H](O)CC[C@]4(C)[C@H]3CC[C@@]21C	-	-	-	-	-	-
COC(=O)COc1ccc(/C=C2\C(=O)NC(=S)N(c3ccc(C)cc3)C2=O)cc1OC	-	-54	8.4µM	-	11µM	?	TbPYK inh=?;TbPYK orthogonal=?
CN(C)c1ccc(NC(=O)Oc2ccccc2)cc1	-	-	-	45µM	1.6µM	?	G9a inh-2=1.4
Cc1cc(O)c(CN2CCN(c3ccccc3)CC2)cc1C	-	-	-	-	-[12.7 µM]	-
COc1cc(C(C)=O)ccc1OC(=O)N(C)c1ccccc1	-	-	-	-	.	-
Cc1cccc(OCC(=O)N2CCN(Cc3ccncc3)CC2)c1	-	-	-	18µM	2.5µM	1.3µM	G9a inh-2=8.9
COc1ccc(OCC(=O)N2CCN(Cc3cccc(OC)c3OC)CC2)cc1	?	.	.	50µM	2µM	7.9µM	G9a inh-2=29
CCN(CC)c1ccc(N=Cc2c(O)n(-c3ccc(Cl)cc3)c(=O)[nH]c2=O)cc1	-	-	?	-	.	-
CCc1nnc(NC(=O)CSc2ccc(-c3ccco3)nn2)s1	-	-	-	50.1µM	22.4µM	-
COc1ccc(Nc2cc(C)c3cc(NC(=O)c4ccccc4Cl)ccc3n2)cc1	-	.	.	-	?	?
